# In all, about 2,300 compounds went through this assay and about 1,400 (61%) were called active. Roughly 7% stayed inconclusive and do not appear here. No rule for the calls is given here. The set was probably picked from earlier hits. The list is a sample of the results. Results with a measured potency or affinity are listed apart.
# Target: FAD-linked sulfhydryl oxidase ALR (Homo sapiens) (UniProt P55789)
# Assay: ALR-catalysed DTT oxidation blockers – biochemical, H2O2 detection, luminescence, cherry-pick, dose response (AID 493248)
# Conditions: purified ALR, H2O2 HRP-luminol luminescence; at 10 µM (top of the series)
# FAD-linked sulfhydryl oxidase ALR (Homo sapiens), sequence (P55789 whole entry, looked up): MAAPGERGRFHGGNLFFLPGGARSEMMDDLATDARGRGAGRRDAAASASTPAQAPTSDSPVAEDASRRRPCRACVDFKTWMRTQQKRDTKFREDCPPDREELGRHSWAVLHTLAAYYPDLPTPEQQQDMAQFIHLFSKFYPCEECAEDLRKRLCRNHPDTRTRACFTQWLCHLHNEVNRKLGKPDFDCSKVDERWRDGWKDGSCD
row,SMILES,"activity change, negative = inhibition"
1,CC(C)N1C(=O)C2C(c3ccccc3O)NC(C)(C(=O)O)C2C1=O (configuration not stated),4.76%
2,CCc1c(C(=O)NCc2cnn(C)c2)csc1C,-7.16%
3,Cc1cccc(CSc2nn3c(=O)c(C)nnc3s2)c1,-99.2%
4,Cc1ccc(CNC(=O)C(NS(=O)(=O)c2ccc3nc(C)sc3c2)C(C)C)cc1 (configuration not stated),40.5%
5,Cc1nc2ccc(S(=O)(=O)NC(C(=O)Nc3nccs3)C(C)C)cc2s1 (configuration not stated),-35.5%
6,COc1ccc(NC(=O)CNS(=O)(=O)c2ccc3nc(C)sc3c2)c(OC)c1,-62.8%
7,C/C(=N\NS(=O)(=O)c1ccc(Cl)cc1)c1ccc(O)cc1,-79.4%
8,Cc1cc(NC(=O)Nc2cccc(C)c2C)no1,-49%
9,CC(=O)Nc1cccc(N=NN2CCCCC2)c1,26.8%
10,O=C(Nc1ccccc1N1CCCC1)c1cccnc1,-34.6%
11,CC(=O)Nc1ccc(S(=O)(=O)NNC(=O)c2cccc(Cl)c2)cc1,-37.6%
12,Cc1cc(NC(=O)c2ccoc2C)ccc1Br,-11.3%
13,CCc1nnc(NS(=O)(=O)c2ccc(NC(=O)OC)cc2)s1,-99.5%
14,COc1ccc(S(=O)(=O)Nc2nc3ccccc3nc2Nc2cccc(C(=O)O)c2)cc1,-80.5%
15,Cc1nc2ccc(Br)cn2c1NC(C)(C)C,15.9%
16,O=C1CSC(c2ccccc2)N1c1ccc([N+](=O)[O-])cc1 (configuration not stated),-50.9%
17,COc1ccc(C2SCC(=O)N2Cc2ccccc2)cc1 (configuration not stated),-33.1%
18,Cc1noc(NS(=O)(=O)c2ccc(NC(=O)CCN3C(=O)c4ccccc4C3=O)cc2)c1C,-21.6%
19,O=C(O)CCCC(=O)N1CCN(c2nc(-c3ccccc3)c3ccccc3n2)CC1,-0.988%
20,COc1ccc(N=C2C(=O)Nc3ccccc32)cc1,-24.8%
21,Cc1ccc(N(C(=O)c2cccs2)C2C=CS(=O)(=O)C2)cc1 (configuration not stated),-56.3%

row,SMILES,"activity change, negative = inhibition"
1,COc1ccc(Nc2nccc(-c3cccc(N)c3)n2)cc1,-11.7%
2,CC1CCC2(CC1)NC(=S)N(c1ccccc1)N2 (configuration not stated),-28.1%
3,COC(=O)c1sccc1NC(=O)c1cc(C)on1,-8.04%
4,Cc1nn(C)c(Nc2ccc(Br)cc2)c1Br,-46.2%
5,Cn1c(CNc2ccc(O)cc2)nc2ccccc21,-101%
6,COc1ccc(N2CCN(c3ncccn3)CC2)cc1,-8.28%
7,COc1ccc(S(=O)(=O)N2CCC(C(=O)Nc3ccccc3N3CCCC3)CC2)cc1OC,-28.9%
8,COC(=O)c1c(NC(=O)CN2CCN(Cc3ccc4c(c3)OCO4)CC2)sc(C)c1C,-8.94%
9,Cc1ccccc1NC(=O)CNc1ccccc1N1CCCCC1,-89.6%
10,O=C(Nc1ccccc1N1CCCC1)c1cccc(F)c1,-3.33%
11,c1ccc2c(c1)CSc1ccccc1N2,-6.27%
12,CC1CN(C(=O)Nc2ccc3snnc3c2)c2ccccc21 (configuration not stated),-13.6%
13,CCCCCC(=O)N/N=C/c1ccc(N(C)C)cc1,-20.3%
14,O=C(CNC(=O)c1ccccc1Br)N/N=C/c1ccc(O)cc1,-106%
15,CN(C)c1ccc(C=Nc2cnn(C)c2C(N)=O)cc1,-35.9%
16,CN(C)c1ccc(/C=N/NC(=O)c2sccc2-n2cccc2)cc1,-99%
17,CCn1c(NC(=O)c2ccc(C)cc2)c2ccccc2nc1=O,-48.8%
18,O=Cc1c(Sc2ccccc2)nc2ccccn2c1=O,-18.4%
19,O=C1Oc2ccccc2C(=O)/C1=C\N1CCN(c2ccccc2)CC1,-15.7%
20,Cc1ccc(S(=O)(=O)Nc2c(O)ccc3ccccc23)cc1,13.8%
21,COc1ccc(OC)c(S(=O)(=O)Nc2cccc3c(O)cccc23)c1,31.7%

row,SMILES,"activity change, negative = inhibition"
1,COc1ccc(C=O)cc1CSc1ccccn1,-11.6%
2,COc1c(OC)c(O)c2c(=O)cc(-c3c(O)cccc3O)oc2c1OC,162%
3,Cc1nc(-c2ccc([N+](=O)[O-])cc2)c(-c2ccccc2)o1,29.9%
4,O=C(CC1C(=O)Nc2ccccc2N1CC(=O)N1CCCC1)Nc1ccc(Br)cc1 (configuration not stated),-30%
5,CCN(CC)c1ccc2oc(=O)c(C)nc2c1,88.3%
6,O=C(CCNc1cccc(Cl)c1)c1ccco1,-4.82%
7,O=C(c1cc(C(=O)c2ccco2)cc(C(=O)c2ccco2)c1)c1ccco1,-7.08%
8,COc1cc(NCCC(=O)c2cccs2)c(OC)cc1Cl,-89.7%
9,c1ccc2c3c([nH]c2c1)-c1[nH]ncc1CC3,-82.4%
10,NC(=O)NC1CCCc2c1[nH]c1ccc(Cl)cc21 (configuration not stated),-12.4%
11,COc1ccc(-c2csc(NC(=O)[C@H](C)N3C(=O)C4CC=CCC4C3=O)n2)cc1OC (some centres not stated),-58.5%
12,COc1cc(/C=C2\SC(=Nc3ccccc3OC)NC2=O)ccc1O,-53.3%
13,O=C(c1cccc(Cl)c1)C1CCCN(Cc2ccc(N3CCNC3=O)cc2)C1 (configuration not stated),-1.51%
14,CCC(=O)N1CCN=C1SCc1cccc(F)c1,-25.9%
15,O=C(CN1C(=O)CSC1=O)N1CCCC(Nc2ccc(F)cc2)C1 (configuration not stated),-78.4%
16,Cc1nc(N2CCN(C)CC2)c2cc(-c3ccccc3)sc2n1,-4.2%
17,COc1cc(C(=O)O)c2c(c1C)OC(=O)c1c(C)cc(O)c(C=O)c1O2,-39.1%
18,CNC(=O)c1csc(-c2ccc(C)cc2)n1,146%
19,CCNc1nc(NCC)nc(N(C)N)n1,-22.3%
20,Cc1cccc(NCc2ccc(N(C)C)cc2)n1,-5.45%
